In the supplement of paper PMC12024424:

Each compound was assayed on Staphylococcus aureus Sa2 (MRSA, cystic fibrosis isolate) (assay: growth reduction vs untreated control (viable cell count); higher = stronger antibacterial activity; extreme values may be limits of the assay). Details: 0.1 mM; 24 h.
Experimental: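 Single-dose screen of the MedChem Express Drug Repurposing Library (0.1 mM, 1% DMSO) against planktonic MRSA S. aureus Sa2 (CF isolate) in TSB in 96-well plates, 37 °C aerobic, 24 h. Assays were run in triplicate and repeated twice.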

| Structure (SMILES) | growth reduction [%] |
| --- | --- |
| CN1CCN(c2ccc3nc(-c4c(N)c5c(F)cccc5[nH]c4=O)[nH]c3c2)CC1 [Dovitinib (lactate)] | 99 |
| O=C1[C@H](CC[C@H](O)c2ccc(F)cc2)[C@@H](c2ccc(O)cc2)N1c1ccc(F)cc1 [Ezetimibe] | 91 |
| CCOC(=O)[C@H](CCc1ccccc1)N[C@@H](C)C(=O)N1[C@H](C(=O)O)C[C@@H]2CCC[C@@H]21 [Ramipril] | 92 |
| COc1cc([C@@H]2c3cc4c(cc3[C@@H](O[C@@H]3O[C@@H]5CO[C@@H](c6cccs6)O[C@H]5[C@H](O)[C@H]3O)[C@H]3COC(=O)[C@H]23)OCO4)cc(OC)c1O [Teniposide] | 100 |
| CCN1CCN(c2ccc(Nc3cc(N(C)C(=O)Nc4c(Cl)c(OC)cc(OC)c4Cl)ncn3)cc2)CC1 [Infigratinib] | 100 |
| NCCCC[C@H](NC(=O)[C@@H](NC(=O)[C@H](Cc1c[nH]c2ccccc12)NC(=O)[C@H](CCCCN)NC(=O)[C@H](CCCCN)NC(=O)[C@H](Cc1c[nH]c2ccccc12)NC(=O)[C@H](Cc1c[nH]c2ccccc12)NC(=O)[C@H](CCCCN)NC(=O)[C@@H](N)CCCCN)C(c1ccccc1)c1ccccc1)C(N)=O | 100 |
